S2 tox: reduces viability in counter-screen for ATXN expression inhibitors | S2 cells (HEK-293 line with an ATXN2-luciferase reporter) viability, CellTiter-Fluor protease fluorescence, 24 h | hit rate 0.49% among 400,000 | AID 651635 | Potency, µM (series often up to 56.7 µM), most hits filed as cytotoxic; further: nearly all actives have a fitted effect of over 40% in size
TGFb inhibitor: blocks TGF-b signaling; Potency, µM (doses to about 46.1 µM), for inactives: at the top dose activity, negative = inhibition, actives largely listed as inhibitors; hit rate 1.2% among 410,000; AID 588855; HepG2 CAGA-GFP TGF-b/SMAD3 reporter, GFP fluorescence, 18 h; TGF-beta stimulated, 500 pg/mL final; further: on the % scale 0 is the no-effect control and ±100 the full control effect; nearly all actives have a fitted effect of over 65% in size
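Per well, imaged GFP fluorescence of HEPG2 CAGA-GFP cells gives the signal; cells get compound, then TGF-beta (500 pg/mL final), 18 h at 37 degrees C; %Activity versus -TGF-beta and +DMSO controls.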
TDP1 cell noCPT: qHTS for Inhibitors of human tyrosyl-DNA phosphodiesterase 1 (TDP1): qHTS in cells in absence of CPT. DT40 Tdp1-/- hTDP1 cells, no CPT, ATP luminescence, 48 h. Potency, µM (series often up to 46.2 µM), without a hit: at the highest dose activity change, negative = growth inhibition, hits mostly inhibitors. hit rate 15% among 420,000; further: on the % scale 0 is the no-effect control and ±100 the full control effect; nearly all actives have a fitted effect of over 55% in size
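Camptothecin absent (DMSO only). Human TDP1-complemented DT40 knockout cells, 400 cells/well, 37 °C for minimum 48 hr; ATP measured via CellTiter-Glo, 30 min dark incubation, luminescence.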
ATXN2 expr inh: inhibitors of ATXN2 expression; HEK-293 ATXN2-luciferase reporter, luminescence, 24 h; Potency, µM (highest dose often 57 µM), for inactives: at the highest dose activity change, negative = inhibition, usual class: inhibitors; hit rate 0.72% among 360,000; AID 1745845; further: on the % scale 0 is the no-effect control and ±100 the full control effect; nearly all actives have a fitted effect of over 55% in size
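qHTS (up to 57 uM final) was run with 24 h compound exposure of reporter cells at 37 °C. Each well was multiplexed: SteadyGlo luminescence measured ATXN2-luciferase expression after a fluorogenic Gly-Phe-AFC viability readout (25 uM final).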
HepG2 tox: counter-screen for TGF-b inhibitors: cytotoxicity in HepG2 cells | HepG2 CAGA-GFP viability, ATP luminescence, 18 h | Potency, µM (series often up to 46.1 µM), inactives show top-dose activity change, negative = cytotoxicity, hits mostly cytotoxic | hit rate 0.76% among 410,000 | AID 588856
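HepG2 CAGA-GFP cells (1000/well, DMEM with 1% FBS) received compound, then TGF-beta at 500 pg/mL final, and were incubated 18 hours at 37 degrees C. Viability was read by CellTiter-Glo luminescence. Media-only wells were set as complete cell-killing and DMSO as no toxicity.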
DT40 TDP1 CPT: growth inhibition of DT40 Tdp1-/-;hTDP1 cells with camptothecin (screen for TDP1 inhibitors). chicken DT40 Tdp1-/-;hTDP1 cells + 20 nM CPT, ATP luminescence, 48 h. Potency, µM (top dose mostly 46.2 µM), without a hit: at the highest dose activity change, negative = growth inhibition, usual class: inhibitors. hit rate 12% among 420,000; further: on the % scale 0 is the no-effect control and ±100 the full control effect; nearly all actives have a fitted effect of over 55% in size
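Chicken DT40 Tdp1-/- cells complemented with human TDP1, 400 cells/well, exposed to compounds plus 20 nM camptothecin for at least 48 h at 37 C; viability read as ATP content by CellTiter-Glo luminescence.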
* marks the source's active call; other numbers are inactive results; i = inactive; ? = inconclusive; / = not tested or not shown; [ ] = another dose, or the depositor's remark. The list is not random: actives were taken first. Their share in the collection is about 17%. The call rests on the fitted dose curve; in most records, active means well fitted curve in the direction sought with a large enough effect; inconclusive means small, poorly fitted or top-dose-only effect, or another doubt; inactive means no such curve, though single readings can be large; an effect the other way counts as inactive or inconclusive. Potency means the concentration at half of the fitted maximal effect.

SMILES | S2 tox | TGFb inhibitor | TDP1 cell noCPT | ATXN2 expr inh | HepG2 tox | DT40 TDP1 CPT
CN1C(=O)c2ccccc2Sc2ccc(NC(=O)COc3ccc(F)cc3)cc21 | ? | -7.7% | 7.31µM* | ? | -16.3% | 16.4µM*
COc1ccc(NC(=S)NC2CCCCCC2)c(OC)c1 | i | ? | 23.1µM* | 12.9% | -48.7% | ?
CCCCC(=O)N/N=C/c1ccc(Sc2cccc3cccnc23)o1 | i | ? | 23.1µM* | 4.7% | 2.1% | ?
Cc1cc(C)c2nc(N3CCN(C)CC3)c(C#N)cc2c1 | i | 2.7% | ? | -3.4% | -5.2% | -19.2%
O=c1[nH]c(CN(CCO)CCO)nc2c1C1(CCCCC1)Cc1ccccc1-2 | i | -3.9% | -0.1% | 0.7% | 7.3% | ?
CC(=O)Nc1ccc(SCC(=O)c2c(N)n(Cc3ccccc3)c(=O)n(C)c2=O)cc1 | i | -7.5% | 8.2µM* | 12.2% | -6.9% | ?
Cc1ccc(N=Nc2c(N)[nH]n3c(=O)cc(C)nc23)cc1 | i | -10.9% | 14.6µM* | -1.6% | -39.4% | ?
Cc1ccc(N2CC(O)CSC2=Nc2ccccc2)cc1 (stereo unspecified) | i | ? | ? | / | -22.6% | ?
COc1ccc(F)c(CN2CCOc3ccc(CN4CCC(Oc5cccnc5)CC4)cc3C2)c1 | i | / | ? | / | / | -7.1%[9.04 µM]
OCC[C@H]1C[C@H](O)[C@@H](O)[C@@]2(CCc3ccccc3O2)O1 | i | 2.0% | -9.3% | 6.1% | 5.8% | -2.5%
O=[N+]([O-])c1ccc(COc2cccc(CN3CCCCC3)c2)cc1 | i | 27.6% | 16.4µM* | -6.3% | -5.6% | ?
COc1cc(NC(=O)c2ccccc2)c(OC)cc1NC(=O)CN1C(=O)N(C)C2(CCCCC2)C1=O | i | ? | -13.0% | -6.9% | 6.5% | ?
Cc1c(Cl)cccc1N=Cc1ccc([N+](=O)[O-])s1 | ? | ? | ? | ? | -114.8% | ?
COc1ccc(C(=O)C2CCCN(Cc3cccc4c3OCO4)C2)cc1OC (stereo unspecified) | i | -28.6% | 9.2µM* | / | -23.3% | ?
Nc1ccccc1C(=O)C[C@H](N)C(=O)O | i | -9.2% | -11.7% | 2.2% | 1.5% | -2.8%
Clc1ccc(-c2nc3ccc(Br)cn3c2Cc2cccc(Cl)c2)cc1 | ? | ? | ? | 12.9% | -4.9% | ?
CCN(CC(=O)Nc1ccc(NC(C)=O)cc1)C(=O)CSc1nnc(-c2ccco2)n1CC | i | -0.6% | 3.7% | -0.2% | 0.0% | -2.8%
Cc1ccc(Nc2nc(NCc3ccccc3)nc3ccsc23)c(C)c1 | ? | ? | 6.51µM* | ? | -9.1% | 23.1µM*
Cc1ccccc1CN1C(=O)/C(=C\c2ccc(C(=O)NCCN3CCOCC3)cc2)Sc2ccccc21 | i | ? | ? | -35.1% | -36.6% | ?
CC(=O)Nc1cccc(NC(=O)Nc2cccc(Cl)c2C)c1 | i | -24.2% | -22.9% | -4.5% | -21.8% | -7.0%
COC(=O)c1ccc(CSc2ccc3nnc(-c4cccc(F)c4)n3n2)o1 | i | -11.7% | 7.31µM* | -21.9% | -5.4% | -82.3%
COc1ccccc1-c1cnn2c(NC3CCCC3)cc(C)nc12 | i | -9.8% | 20.6µM* | 71.8% | 2.4% | 29.1µM*
Cc1sc(NC(=O)c2ccccc2)c(C(c2ccccn2)N2CCN(CCO)CC2)c1C (stereo unspecified) | i | -3.8% | 9.2µM* | -15.1% | -23.1% | 10.3µM*
COc1cc(-c2ccno2)ccc1S(=O)(=O)N1CCN(c2ccc(C(C)=O)cc2)CC1 | i | ? | 14.6µM* | 8.8% | -27.8% | ?
CC(C)(C)NC(=O)CC1C[C@H](C(=O)N2CCCCC2)[C@@]2(C)c3[nH]c4ccccc4c3CCN2C1=O (stereo partly specified) | i | 4.0% | ? | 5.0% | -4.8% | -28.5%
SMILES | S2 tox | TGFb inhibitor | TDP1 cell noCPT | ATXN2 expr inh | HepG2 tox | DT40 TDP1 CPT
COc1ccc(Cl)cc1NC(=O)CCCn1c(C)c2cnn(-c3ccccc3)c(=O)c2c1C | / | ? | ? | / | -14.6% | 23.1µM*
Cn1cc(C(=O)C(=O)NC2CCCCC2)c2ccccc21 | i | 5.4% | 3.5% | 43.3% | 3.5% | 6.3%
Cc1ccc(/C=N/n2cnc3sc(C)c(C)c3c2=O)o1 | i | 3.3% | -13.5% | 0.3% | -3.2% | 0.0%
CC1Cc2nc(SCC(=O)Nc3ccc4c(c3)OCCO4)n(C)c(=O)c2S1 (stereo unspecified) | i | ? | ? | -8.7% | -25.2% | ?
c1ccc(CCNc2nc(-c3ccncc3)cs2)cc1 | i | 0.4% | ? | -1.2% | -41.5% | ?
COc1cccc(C(=O)N2CCN(c3ccccn3)CC2)c1 | ? | -14.2% | -2.9% | -3.1% | 0.8% | -14.7%
COc1ccc(CNC(=O)c2c3c(nc4ccccc24)C(=O)N(C2CCCCC2)C3)cc1 | / | ? | 14.6µM* | / | -26.2% | 11.6µM*
CCOc1ccc(OCC)c(NC(=O)CN(C)S(=O)(=O)c2ccc3nc(C)sc3c2)c1 | i | ? | ? | -16.4% | -2.1% | ?
CCOC(=O)Nc1ccc(/C=C/c2ccnc3ccccc23)cc1 | / | ? | 12.6µM* | / | -25.6% | ?
Cc1csc(SCC(=O)NC(C)C2CC3CCC2C3)n1 (stereo unspecified) | i | 2.9% | -19.6% | 14.1% | -0.6% | -5.1%
COc1cc(/C=C/CNC[C@H]2O[C@@H](n3cnc4c(N)ncnc43)[C@H](O)[C@@H]2O)ccc1O | i | 1.4% | 13µM* | 10.9% | -3.5% | -29.7%
COC(=O)N1CCC2(CC1)CN(c1cccc(-c3ccccc3)c1)C2 | / | / | 18.4µM* | / | / | -29.8%
CN(CCc1ccccc1)C(=O)c1ccc(NC(=O)Cc2ccc(NC(=O)C3CCCN(C(=O)c4ccccc4)C3)cc2)cc1 (stereo unspecified) | i | 0.1% | ? | 2.7% | -3.9% | ?
Cc1ccc(CCNC(=O)C2CCN(S(=O)(=O)c3ccc4c(c3)NC(=O)C(C)S4)CC2)cc1 (stereo unspecified) | ? | ? | 18.4µM* | ? | -14.9% | ?
CC(C)Cn1c(N)c(C(=O)COC(=O)/C=C/c2ccccc2)c(=O)n(C)c1=O | i | -21.6% | ? | -27.3% | -12.6% | 14.6µM*
CN(C)c1ccc2cc(C(=O)N[C@@H](CCCN=C(N)CCl)C(=O)NCc3ccccc3)ccc2c1 | / | / | / | 30.6µM* | / | /
CCOc1cc(N2CCOCC2)c(OCC)cc1NC(=O)COC(=O)c1c(C)noc1C | ? | -16.1% | ? | / | -56.4% | ?

High-throughput results deposited in PubChem BioAssay by National Center for Advancing Translational Sciences (NCATS).
